Screening results: PubChem BioAssay, Broad Institute
CD40 NFkB inh = CD40 pathway inhibition in BL2 cells | actives 0.94% (n = 83,000) | inhibition, % at 10 µM | AID 1053188 | BL2 NF-kB luciferase reporter, CD40L-induced, 4 h;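 active = mean inhibition of at least 50% with a set share of replicates also reaching that level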;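 note: 0% = neutral control wells and 100% = IKK inhibitor VII at 50 µM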
* = called active by the depositor; ! = not active in a repeat; [ ] = remark or other dose. The full list was thinned out, with hits kept by preference.

SMILES | CD40 NFkB inh
CCS(=O)(=O)N1[C@H](CO)[C@@H](c2ccc(C#Cc3ccccc3F)cc2)[C@@H]1C#N | 65*[25 µM]
Cc1ccc(S(=O)(=O)CCC(=O)N(CCCN2CCOCC2)c2nc3ccccc3s2)cc1 | 96*
CN(C[C@@H]1[C@@H](c2ccccc2)[C@H](CO)N1C(=O)c1ccccc1)C(=O)C1CC1 | 2[25 µM]
CCN(CC)CC(=O)Nc1c(C)cc(C(C)(C)C)cc1C | -38
O=C(C[C@@H]1CC[C@@H](NC(=O)NC2CCCCC2)[C@@H](CO)O1)NCc1ccc(F)cc1 | -6
O=C([C@@H]1[C@@H](CO)[C@@H]2Cn3c(cccc3=O)[C@H]1N2C(=O)c1ccc(F)cc1)N1CCCCC1 | -6[25 µM]
N#C[C@@H]1[C@H](c2ccc(C#Cc3ccccc3F)cc2)[C@@H](CO)N1C(=O)C1CC1 | 86*[25 µM]
CN(C[C@H]1[C@@H](c2ccccc2)[C@H](CO)N1Cc1ccccn1)S(C)(=O)=O | -6[25 µM]
COC(=O)[C@H]1[C@H](CO)[C@H]2Cn3c(ccc(-c4ccncc4)c3=O)[C@H]2N1Cc1ccccc1F | -3[25 µM]
Cc1ccccc1S(=O)(=O)N1C[C@@H]2N[C@H](C1)C2c1ccc(-c2cccc(C#N)c2)cc1 (some centres undefined) | 54*![25 µM]
CC(C)C[C@@H]1COCc2cn(nn2)CC[C@H](Cc2ccc(-c3ccccc3)cc2)C(=O)N1 | -4
C[C@H](CO)N1C[C@H](C)[C@H](CN(C)C(=O)[C@H](Cc2ccccc2)N(C)C)OCc2ccccc2-c2c(n(C)c3ccccc23)C1=O | 25[25 µM]
O=C(NC1CC1)c1cc2ccccc2o1 | -4
CCOC(=O)COc1ccc2c(=O)c(-c3ccccc3)coc2c1 | -13
N#Cc1c(NCCCO)nc(NCc2ccccc2)c2c1CCN(Cc1ccccc1)C2 | -1
N#C[C@H]1[C@@H](c2ccccc2-c2ccccc2F)[C@H](CO)N1C(=O)c1cccc(F)c1 | 5[25 µM]
COc1ccc2c3c([nH]c2c1)[C@H](CO)N(CC1CC1)CC31CCN(S(=O)(=O)c2cccc(F)c2)CC1 | 7[25 µM]
COc1ccc(NC(=O)Nc2ccc3c(c2)[C@@H]2C[C@@H](CC(=O)NCC(F)(F)F)O[C@@H](CO)[C@@H]2O3)cc1 | -5[25 µM]
O=C1c2sc3nc4ccccc4n3c2C(=O)N1c1ccccc1Cl | 52*
c1ccn2cc(-c3ccc4c(c3)OCCO4)nc2c1 | 67*
C[C@@H]1CN(C)C(=O)Cc2cc(N)ccc2O[C@@H]1CN(C)C | 3
Cc1nc(N2CCN(C(=O)c3ccco3)CC2)c(C#N)c2c1CCCC2 | -7
C[C@H]1CCCCO[C@@H](CN(C)C(=O)Nc2ccc3c(c2)OCO3)[C@@H](C)CN([C@@H](C)CO)C(=O)c2cc(NS(=O)(=O)c3cccs3)ccc2O1 | -8
CCC(=O)N1[C@H](CO)[C@H](c2ccc(-c3ccc(F)cc3)cc2)[C@@H]1CN(C)C(C)=O | 2
N#C[C@@H]1[C@@H](c2ccccc2)[C@H](CO)N1C(=O)Nc1cccc(F)c1 | 11[25 µM]
SMILES | CD40 NFkB inh
O=[N+]([O-])c1ccc(C=CC=Cc2ccccc2)cc1 | 3
CCC(=O)N1[C@H](CO)[C@H](c2ccc(-c3ccccc3OC)cc2)[C@@H]1CNC(C)=O | -9[25 µM]
O=S(=O)(c1cccc2cnccc12)N1CCNCC1 | 53*[25 µM]
CN(C)C(=O)c1cccc(-c2ccc3c(c2)[C@@H]2[C@@H](CCN2C(=O)C2CCCCC2)[C@@H](CO)N3)c1 | -6
COC(=O)CCS(=O)(=O)c1nc(-c2ccccc2)cc(C(F)(F)F)n1 | 95*
CCOc1ccc(CCNC(=O)C2CC(=O)N(Cc3ccc(C)cc3)C2)cc1OCC (centres undefined) | -11
O=C(CN1CCCC1)N1c2ccccc2C=Cc2ccccc21 | 11
COc1ccc(NC(=O)c2ccc(OCC3CCCO3)cc2)cc1OC (centres undefined) | -28
CC(C)Cc1ccc(C(C)/C=C2/CCC(CN3CCCCC3)C2=O)cc1 (centres undefined) | 66*
COc1cccc(C#Cc2ccc([C@H]3[C@@H](CO)N(C(=O)C4CCCC4)[C@H]3C#N)cc2)c1 | -2
C=CC(=O)N1C/C(=C/c2ccc(F)cc2)C(=O)/C(=C\c2ccc(F)cc2)C1 | 68*
O=C(Nc1cc(F)ccc1F)N1C[C@@H]2[C@H](c3ccccc31)[C@H](CO)N2C(=O)c1ccccc1 | 1[25 µM]
O=C(Nc1ccccc1)N1CC(=O)N2[C@H](CO)[C@H](c3ccc(C#CC4CCCCC4)cc3)[C@H]2C1 | 9[25 µM]
N#C[C@H]1[C@@H](c2ccc(C#CCC3CCCC3)cc2)[C@H](CO)N1C(=O)c1ccccn1 | 19[25 µM]
C/C=C/c1ccc([C@H]2[C@@H](CO)N3CCCCN(C(=O)C4CCCC4)C[C@@H]23)cc1 | -2[25 µM]
C/C=C/c1ccc([C@H]2[C@@H](CO)N[C@@H]2CNC(=O)Cc2ccccc2)cc1 | 2[25 µM]
CO[C@@H]1CN(C)C(=O)c2cc(NS(C)(=O)=O)ccc2OC[C@H](C)N(C(=O)C2CCCC2)C[C@@H]1C | -23
CN(C)C(=O)c1ccc(-c2ccccc2[C@H]2[C@@H](C#N)N(C(=O)C3CC3)[C@@H]2CO)cc1 | -9[25 µM]
CN1C(=O)c2cc(NC(=O)Nc3ccc(Cl)cc3)ccc2OC[C@H]2O[C@H](CC(=O)NCCN3CCCCC3)CC[C@H]21 | -15[25 µM]
O=C(C1CCCC1)N1CC[C@@H]2[C@H](CO)Nc3ccc(C4=CCCCC4)cc3[C@@H]21 | 26
O=C(NC1=NCCS1)c1ccc(OCC2CCCO2)cc1 (centres undefined) | 6
C[C@@H]1CN(C)C(=O)c2cccc(N)c2O[C@@H]1CN(C)C | 12
Nc1ccc2nc(Cc3ccccc3)[nH]c2c1 | 1
COCCCNC(=O)c1ccc([N+](=O)[O-])c(Cl)c1 | 21
O=C(Nc1ccc(F)cc1)N1CCCCN2[C@@H](CO)[C@@H](c3ccc(C#Cc4ccccc4)cc3)[C@@H]2C1 | 63*
SMILES | CD40 NFkB inh
COc1ccc(NC(=O)Nc2ccc3c(c2)C(=O)N([C@H](C)CO)C[C@@H](C)[C@H](CN(C)Cc2ccc(C(F)(F)F)cc2)OCCCC[C@H](C)O3)cc1 | 1
O=C(NC[C@@H]1N[C@@H](CO)[C@H]1c1ccc(C2=CCCCC2)cc1)c1ccccc1 | -13
CCCNC(=O)N1CC2(CCN(CC3CCCC3)CC2)c2c(n(C)c3cc(OC)ccc23)[C@@H]1CO | 9
Cc1ccc(S(=O)(=O)Nc2ccc3c(c2)C(=O)N([C@@H](C)CO)C[C@@H](C)[C@@H](CN(C)C)O3)cc1 | 10
C[C@H]1CN(C)C(=O)Cc2ccccc2O[C@@H]1CN(C)S(C)(=O)=O | 4
CO[C@H]1CN(C)C(=O)c2ccc(NC(=O)C3CCOCC3)cc2OC[C@@H](C)N(CC2CC2)C[C@H]1C | -4
C[C@H]1CN([C@@H](C)CO)C(=O)c2ccccc2-c2ccccc2CO[C@@H]1CN(C)C(=O)Nc1ccc2c(c1)OCO2 | -19[25 µM]
COc1cccc(C#Cc2ccc([C@@H]3[C@H](C#N)N(C(=O)C4CC4)[C@H]3CO)cc2)c1 | -18
CCOC(=O)N(C)C[C@H]1OCc2ccccc2-c2ccccc2C(=O)N([C@@H](C)CO)C[C@@H]1C | -12
O=C(c1cnccn1)N1CC(=O)N2[C@@H](CO)[C@H](c3ccc(/C=C/c4ccccc4)cc3)[C@@H]2C1 | -22[25 µM]
O=C(O)CCC(=O)c1ccc2c(c1)OCCO2 | -13
C[C@H]1CC(=O)N[C@@H](c2ccccc2)C/C=C\C[C@H](c2ccccc2)NC1=O | 10[25 µM]
O=C(Nc1cccc(F)c1)N1C[C@@H]2N[C@H](C1)C2c1ccc(-c2ccccc2F)cc1 (some centres undefined) | -1
N#Cc1cnc(Nc2nc3ccccc3o2)nc1-c1ccccc1 | -20
O=C(C1CCC1)N1CCCCN2[C@@H](CO)[C@@H](c3ccc(-c4ccncc4)cc3)[C@@H]2C1 | 1[25 µM]
COc1ccc2nc(C)[nH]c(=O)c2c1 | 3
Oc1ccccc1-c1cc(-c2ccc3c(c2)OCCO3)n[nH]1 | 54*
N#Cc1cccc(-c2ccc(C3[C@H]4CNC[C@@H]3N4Cc3ccc4c(c3)OCO4)cc2)c1 (some centres undefined) | 74*!
CC(=O)NC[C@@H]1[C@@H](c2ccc(C3=CCCCC3)cc2)[C@@H](CO)N1C(=O)C1CCC1 | 4
